# Reference: PubChem BioAssay
# A number with no mark means an inactive call. How the calls were made is not given here.
# Target: Pantothenate synthetase (Mycobacterium tuberculosis (strain ATCC 25618 / H37Rv)) (UniProt P9WIL5)
# Test: Coupled enzyme confirmation of inhibitors against recombinant Mtb PanC (AID 375);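 further: 0% = full reaction with vehicle and 100% = no enzyme background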
# Details: coupled enzyme assay; at 10 µM, stronger effect = higher value
# Sequence of Pantothenate synthetase (Mycobacterium tuberculosis (strain ATCC 25618 / H37Rv)) (P9WIL5 whole entry, looked up): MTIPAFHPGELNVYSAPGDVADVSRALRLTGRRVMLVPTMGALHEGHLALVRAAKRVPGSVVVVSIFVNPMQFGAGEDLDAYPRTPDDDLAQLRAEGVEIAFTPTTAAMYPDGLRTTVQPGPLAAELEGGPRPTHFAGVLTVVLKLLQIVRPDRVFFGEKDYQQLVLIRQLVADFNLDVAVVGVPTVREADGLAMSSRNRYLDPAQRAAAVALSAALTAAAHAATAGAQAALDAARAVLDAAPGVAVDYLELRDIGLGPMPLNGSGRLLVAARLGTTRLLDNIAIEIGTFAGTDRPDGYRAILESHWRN
row,Structure (SMILES),inhibition [%]
1,CCN(CC)C(=O)c1ccc(NS(=O)(=O)c2ccccc2)cc1,0
2,Cc1cccc(NC(=O)Nc2cccc(C#N)c2)n1,1
3,COC(=O)CNc1nc(C2CC2)nc2c1nnn2Cc1ccccc1Cl,6
4,CC1=Nn2c(nnc2-c2ccccc2)SC1,0
5,O=C(NC(NC1CCS(=O)(=O)C1)C(=O)c1cccs1)c1ccccc1 (stereo not given),1
6,Cc1cccc(-n2ccnc2SCC(=O)Nc2cc(C)on2)c1,1
7,O=C(Nc1c(C(=O)NCc2ccco2)cnn1-c1ccccc1)c1ccc(F)cc1,2
8,CC(COc1ccccc1)N(CCCl)Cc1ccccc1 (stereo not given),0
9,Cc1nn(-c2ccccc2)c(C)c1/C=N/O,0
10,CCCC1(C(=O)OC)NC(c2cc(OC)c(OC)c(OC)c2)C2C(=O)N(CC)C(=O)C21 (stereo not given),0
11,c1cncc(-c2nnc(-c3ccco3)o2)c1,4
12,CCOCCCNC(=O)CCNS(=O)(=O)c1ccc(C)cc1,2
13,COc1cccc(C(=O)OCn2nnc3ccccc3c2=O)c1OC,0
14,CCN1CCN(C(=O)c2ccc3c(=O)n(CCC4=CCCCC4)c(=O)[nH]c3c2)CC1,0
15,COc1cc(C(=O)N(C)c2nnc(-c3cccnc3)s2)cc(OC)c1OC,0
16,Cn1nc(C(C)(C)C)cc1C(=O)NCc1ccc(N2CCCC2=O)cc1,0
17,Cc1ccc(-n2c(=O)c3sccc3n(CC(=O)NCc3ccco3)c2=O)cc1,0
18,O=c1c(-c2ccc(F)cc2)coc2c3c(ccc12)OCCO3,11
19,Cc1ccc(S(=O)(=O)N2CCOCC2)cc1C(=O)Nc1nc(-c2cccnc2)cs1,0
20,CN1CCN(C(=O)CCC(=O)c2ccc(F)cc2)CC1,9

row,Structure (SMILES),inhibition [%]
1,O=C(Nc1ccc(-c2noc(-c3cccs3)n2)cc1)c1cccnc1,0
2,CCOC(=O)C1=C(c2ccccc2)Nc2nc(C)nn2C1c1cccc(OC)c1OC (stereo not given),0
3,COc1ccc(CC(=O)Nc2cc(Cl)ccc2O)cc1,5
4,CC1CN(C(=O)c2scc3c2OCCO3)CC(C)O1 (stereo not given),2
5,CN=Cc1cc(-c2ccccc2)sc1O,0
6,O=C(Nc1nccs1)c1cccc(NC(=O)C2CC2)c1,6
7,Cc1cc(C)n(-c2nc3nonc3nc2-n2nc(C)cc2C)n1,0
8,CCN(c1ccc(OC)cc1)S(=O)(=O)c1ccc2c(c1)CCN2C(=O)CCC(=O)O,0
9,CC1CCCN(C(=O)CN2C(=O)c3ccccc3C2=O)C1 (stereo not given),3
10,C=CCOC(=O)CCC(=O)Nc1cc(OC)nc(OC)n1,0
11,CCN(CC)c1ccc(NC(=O)c2nc3nc(C)cc(C(F)F)n3n2)cc1,0
12,Cc1noc(C)c1S(=O)(=O)N1CCCC(C(=O)NCCc2ccc(Cl)cc2)C1 (stereo not given),3
13,Cc1cc2ccccc2n1CCNC(=O)c1ccc(S(=O)(=O)N2CCOCC2)cc1,4
14,Cc1cc(/C=c2/sc3nc4ccccc4n3c2=O)c(C)n1-c1ccccn1,1
15,COc1ccc(NC(=O)c2cc(C)on2)cc1OC,8
16,O=C(CCCCC(=O)NCc1cccs1)NCc1cccs1,8
17,O=C(O)c1ccc2noc(-c3ccccc3)c2c1,0
18,CCOC(=O)C1CCN(c2c(NCCCN(CC)c3ccccc3)c(=O)c2=O)CC1,0
19,O=C(CCC(=O)N1CCc2ccccc2C1)N1CCN(S(=O)(=O)c2ccccc2)CC1,0
20,Cc1ccc(S(=O)(=O)N2CCN(c3nc(C(C)C)c4c(c3C#N)CC(C)(C)OC4)CC2)cc1,0
